From PubChem
KCNQ2 block: rat KCNQ2 potassium channel inhibitors, primary screen, cell-based, CHO-K1, FluxOR thallium flux, B-score; 20 min; active compounds read low; 1.1% of 310,000 active; B-score at 10 µM;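 active means fluorescence ratio B-score at most minus 3 library SDs, with starting brightness B-score within 2 library SDs, cut at about -5.5 in these data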
KCNQ2 pot: potentiators of rat KCNQ2 potassium channel. Potassium voltage-gated channel subfamily KQT member 2 (Rattus norvegicus), O88943. CHO-K1 KCNQ2, FluxOR thallium flux fluorescence; active compounds read high. B-score at 10 µM. 0.54% of 310,000 active. AID 2239, 2010;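 active means fluorescence ratio B-score at least 3 SD of library B-scores, with initial fluorescence B-score within 3 of them, cut at about 5.3 in these data; same plate scores as AID 2156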;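 further: B-score of peak minus minimum over baseline fluorescence ratio after K+ and Tl+ stimulus; positive B-score means potentiation of KCNQ2 with more thallium influx and brighter signal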
KCNQ2 block conf: rat KCNQ2 potassium channel inhibitors, confirmation, cell-based, thallium flux; shares compounds with KCNQ2 block; KCNQ2-expressing cells, inhibition; active compounds read low; activity change, negative = inhibition, % at 10 µM; 57% of 1,000 active; AID 493025, 2011;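 further: 0% = vehicle wells and values are ratio percent relative to vehicle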
KCNQ1 spec: human KCNQ1 channel inhibition, counter-screen for KCNQ2 inhibitor project, cell-based, FluxOR thallium flux. 15% of 1,000 active. KCNQ1-expressing cells, FluxOR thallium flux fluorescence; active compounds read low. shares compounds with KCNQ2 block. activity change, negative = inhibition, % at 10 µM;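 active means activity change at least 3 SD of negative controls below their mean in both duplicate wells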;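 further: CHO cells stably transfected with KCNQ1 and depolarized by potassium stimulus; peak minus minimum fluorescence over baseline after thallium addition; 0% = vehicle negative control and -100% = blank without thallium stimulus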
CHO Tl ctr: thallium flux change in parental CHO cells, counter-screen for KCNQ2 inhibitor project; shares compounds with KCNQ2 block; active compounds read low; activity change, % at 10 µM; 14% of 1,000 active;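 further: 0% = vehicle negative controls with stimulus buffer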
KCNQ2 patch conf: rat KCNQ2 channel inhibitors, confirmation, cell-based, automated patch clamp, single concentration | shares compounds with KCNQ2 block | KCNQ2-expressing cells, automated patch clamp current | calls only at 10 µM | 49% of 550 active
The depositor's hits bear a star; i = inactive; . = no result shown; + = active, no number. Compounds with a hit are over-represented: about 1.6% of the library has one in this group of screens. Unless noted, how the calls were made is not given here.

SMILES	KCNQ2 block	KCNQ2 pot	KCNQ2 block conf	KCNQ1 spec	CHO Tl ctr	others
O=c1c2ccccc2nc(SCc2ccc([N+](=O)[O-])cc2)n1-c1ccccc1	i	.	.	.	.
CN1CCN(Cn2cc(/C=C/C(=O)c3ccccc3)c3ccccc32)CC1	-9.2*	-9.2	-34%*	i	i	KCNQ2 patch conf=+
CC1/C(=N/O)CC(c2ccco2)NC1c1ccco1 (centres undefined)	i	.	.	.	.
Cc1csc(=NC(=O)c2ccccc2)n1C	i	0.28	.	.	.
CCOC(=O)C1(CCc2ccccc2)CCN(Cc2ccn[nH]2)CC1	i	.	.	.	.
Cc1ccc(CN=c2c([N+](=O)[O-])nn(-c3cccc(C)c3)n2O)cc1	-7*	-7	-19%*	i	i	KCNQ2 patch conf=i
O=C(Nc1cc(C(F)(F)F)ccc1N1CCCCC1)c1cccc([N+](=O)[O-])c1	i	2.3	.	.	.
CN(c1ccccc1)S(=O)(=O)c1cccc(NC(=O)CSc2nncn2C)c1	i	0.07	.	.	.
O=C(COC(=O)c1cc([N+](=O)[O-])ccc1NCc1ccccc1Cl)NCC(F)(F)F	i	.	.	.	.
COc1ccc(CNC(=O)Cn2cc3c(n2)CCCCC3)cc1	i	0.78	.	.	.
CC/C(=N\NC(=O)c1ccc2c(c1)OCO2)C12CC3CC(CC(C3)C1)C2	i	.	.	.	.
CCN(CC(=O)NCc1ccc(Cl)cc1)C(=O)c1oc2ccccc2c1C	-7*	-7	-19%*	i	i	KCNQ2 patch conf=+
C/C(=N\O)C1(C)N(O)C(C)(C)C(c2ccco2)=[N+]1[O-] (centres undefined)	i	.	.	.	.
CCOC(=O)CSc1nc2ccccc2c(=O)n1CC	i	0.49	.	.	.
Brc1cccc(CNc2nc3ccccc3n2CCN2CCOCC2)c1	-8.4*	-8.4	i	i	i
CCOC(=O)/C=C1/N(C)c2ccccc2C1(C)C	i	1.9	.	.	.
CCc1ccc(Nc2nnc(SCC(=O)N(C)CC(=O)Nc3ccccc3CC)s2)cc1	i	.	.	.	.
O=C(COc1ccccc1-c1ccccc1)N/N=C/c1cccc2ccccc12	-7.8*	-7.8	i	i	i
Cc1ccc2nc(-c3ccccc3)cc(C(=O)N3CC(C)OC(C)C3)c2c1 (centres undefined)	-9.3*	-9.3	-30%*	i	i	KCNQ2 patch conf=+
O=C(CSc1nccc(-c2cccs2)n1)Nc1ccc(Cl)cc1	i	1.4	.	.	.
CCCc1cc(=O)[nH]c(Nc2ccc(Cl)cc2)n1	i	.	.	.	.
CN1CCN(C2=Cc3ccc(Cl)cc3Sc3ccc(F)cc32)CC1	i	.	.	.	.
O=C(COc1c(Br)cc(Br)c2cccnc12)N1CCCCC1	i	4.6	.	.	.
CCOc1ccccc1Nc1ccnc2cc(Cl)ccc12	i	0.02	.	.	.
CCOC(=O)C(C)Sc1nc(-c2ccco2)cc(C(F)(F)F)c1C#N (centres undefined)	-8.8*	-8.8	-37%*	-39%*	-37%*	KCNQ2 patch conf=i
SMILES	KCNQ2 block	KCNQ2 pot	KCNQ2 block conf	KCNQ1 spec	CHO Tl ctr	others
O=C(CN1CCCCC1)Nc1nc(-c2ccccc2)cs1	i	.	.	.	.
CCCN(CCC)c1nc(-c2ccccn2)nc2ccccc12	i	.	.	.	.
COc1ccccc1C(c1nnnn1Cc1ccccc1)N1CCN(c2nc3ccccc3s2)CC1 (centres undefined)	-8.8*	-8.8	-31%*	i	i	KCNQ2 patch conf=+
C=C1CC2C(=O)N(Cc3cc(OC)ccc3OC)C(C(=O)OCC)(C(=O)OCC)C1N2C(=O)OC(C)(C)C (centres undefined)	i	.	.	.	.
Oc1ccc(C[C@@H]2CNCCN2CCC23CC4CC(CC(C4)C2)C3)cc1	i	.	.	.	.
COc1ccc(-c2nc3ccccn3c2NCc2ccc3c(c2)OCO3)cc1	-8.4*	-8.4	i	i	i
CCCC(c1nnnn1CC1CCCO1)N1CCN(c2ccccc2)CC1 (centres undefined)	i	.	.	.	.
COc1cc2cc(C(c3nnnn3C3CCCC3)N(C)C3CCCCC3)c(=O)[nH]c2cc1OC (centres undefined)	-9*	-9	-36%*	i	i	KCNQ2 patch conf=+
